From PubChem BioAssay (Tox21) come the findings set out here.

Molecules are shown by their SMILES. Inconclusive results are not listed. Activity calls are given as the source filed them. Unless noted, calls follow the shape of the dose curve; as a rule, active = well fitted curve in the direction sought with a large enough effect in the repeat runs; inconclusive = weak or mixed curves; inactive = no such curve, though single readings can be large; an effect the other way counts as inactive or inconclusive.

A short description of assay [1]: qHTS assay for small molecules that induce genotoxicity in human embryonic kidney cells expressing luciferase-tagged ATAD5 (AID 651632). Also: nearly all actives have a fitted effect of over 15% in size. The essentials:
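Increased luciferase signal from ATAD5-tagged reporter cells indicates DNA-damage-driven ATAD5 induction. HEK293T cells are treated for 16 hr at 37C before detection with Amplite.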

The nature of assay [2]: qHTS assay for small molecule agonists of the p53 signaling pathway - cell viability (AID 651633; calls by dose curve; also: nearly all actives have a fitted effect of over 30% in size; also: potency is read from the fitted curve at half-maximal effect). An outline of the steps:
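p53RE-bla cells were treated with compound for 16 hours at 37 C. Cytotoxicity was then measured as CellTiter-Glo luminescence after 30 min at room temperature.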
On the technique in general: In qHTS, concentration-response curves come from the screen itself.

Assay [3] in a line: qHTS assay to test for compound auto fluorescence at 590 nm (red) in HepG2 cells (AID 720674). An outline of the steps: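 Fluorescence at 590 nm emission following 540 nm excitation was recorded from HepG2 wells one hour after compound transfer, with DMSO-only wells as vehicle and Rose Bengal sodium equivalency as the scale.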
The nature of assay [4]: qHTS assay to test for compound auto fluorescence at 535 nm (green) in HepG2 cells (AID 720675).
The nature of assay [5]: qHTS assay to test for compound auto fluorescence at 460 nm (blue) in HEK293 cells (AID 720678). The essentials:
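HEK293 cells (2,000 per well, medium with 10% dialyzed FBS) attached for 4-5 hr at 37C, then received compound and stood overnight at 37C, 5% CO2. Blue fluorescence was read at Ex/Em 405/460 nm and expressed relative to triamterene.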

Assay [6] can be described thus: qHTS assay to test for compound auto fluorescence at 590 nm (red) in HEK293 cells (AID 720679). An outline of the steps:
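HEK293 cells (2,000/well, medium with 10% dialyzed FBS) attached for 4-5 hr at 37C, received 23 nL compound and were incubated overnight at 37C, 5% CO2. Red fluorescence was then read at 540/590nm Ex/Em, referenced to Rose Bengal sodium.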

The nature of assay [7]: qHTS assay to test for compound auto fluorescence at 535 nm (green) in HEK293 cells (AID 720680).
Assay [8] is described as follows: qHTS assay to test for compound auto fluorescence at 460 nm (blue) in HEK293 cell free culture (AID 720681). An outline of the steps: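 Compounds were added to cell-free DMEM with 10% FBS and fluorescence read directly. The blue channel used 405 nm excitation and 460 nm emission, with triamterene as the reference fluorophore.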
Assay [9] can be described thus: qHTS assay to test for compound auto fluorescence at 590 nm (red) in HEK293 cell free culture (AID 720683). An outline of the steps: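 Cell-free wells of DMEM with 10% FBS received compound, and intrinsic fluorescence was read at excitation/emission 540/590 nm. Values expressed as equivalence to Rose Bengal sodium.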
Assay [10] can be described thus: qHTS assay to test for compound auto fluorescence at 590 nm (red) in HepG2 cell free culture (AID 720684). The essentials:
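Compounds are added to culture medium (MEM, 10% FBS) lacking cells, then fluorescence is read at excitation 540 nm, emission 590 nm, with Rose Bengal sodium as the equivalency standard.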

Assay [11] is described as follows: qHTS assay to test for compound auto fluorescence at 460 nm (blue) in HepG2 cell free culture (AID 720685). The essentials:
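Compound (23 nL) or DMSO pinned into cell-free MEM with 10% FBS; blue fluorescence read at 405/460 nm excitation/emission, expressed as auto-fluorescence equivalency to triamterene.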

A short description of assay [12]: qHTS assay to test for compound auto fluorescence at 535 nm (green) in HepG2 cell free culture (AID 720686).
The nature of assay [13]: qHTS assay to test for compound auto fluorescence at 460 nm (blue) in HepG2 cells (AID 720687). An outline of the steps: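 HepG2 cells in MEM with 10% FBS, attached overnight at 37 C, were exposed to compound or DMSO for 1 hr at 37 C, 5% CO2. Blue fluorescence was read at 405/460 nm, with triamterene as reference fluorophore.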
Assay [14] can be described thus: qHTS assay to test for compound auto fluorescence at 535 nm (green) in HEK293 cell free culture (AID 720682). An outline of the steps:
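Using fluorescein as calibrant, autofluorescence was quantified at 485/535 nm in cell-free DMEM containing 10% FBS after pintool addition of compound or vehicle.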

Assay [15] addresses Glucocorticoid receptor (Homo sapiens) (UniProt P04150). Briefly: qHTS assay to identify small molecule antagonists of the glucocorticoid receptor (GR) signaling pathway (AID 720692; active = well fitted inhibition curve with a large enough effect in the signal ratio in the repeat runs, not every such curve was filed as active; the % refers to the signal ratio; also: potency is read from the fitted curve at half-maximal effect). An outline of the steps: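 Cells plated, rested 4 h at 37 C/5% CO2; compounds in DMSO pin-transferred; dexamethasone added to 5 nM final; 18 h at 37 C; B/G FRET substrate added, 2 h room temperature; fluorescence measured.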

A short description of assay [16]: qHTS assay for small molecules that induce genotoxicity in human embryonic kidney cells expressing luciferase-tagged ATAD5 - cell viability (AID 651634; calls by dose curve; also: nearly all actives have a fitted effect of over 25% in size). The essentials: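 Cytotoxicity counterscreen in HEK293T cells bearing an ATAD5-luciferase reporter: live-cell protease activity measured by CellTiter-Fluor fluorescence after 15.5 hr compound exposure.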
A short description of assay [17]: qHTS assay for small molecule disruptors of the mitochondrial membrane potential - cell viability (AID 720634; calls by dose curve; also: nearly all actives have a fitted effect of over 20% in size; also: potency is read from the fitted curve at half-maximal effect). An outline of the steps: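 After overnight attachment at 37 C, HepG2 cells received compound or DMSO vehicle for 1 hr. Viability is then taken from ATP-driven luminescence following a 30 min room-temperature CellTiter-Glo step.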
Assay [18] in a line: qHTS assay for small molecule disruptors of the mitochondrial membrane potential (AID 720635). Also: potency is read from the fitted curve at half-maximal effect. An outline of the steps:
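HepG2 cells exposed to compound 1 hr at 37C, then Mito-MPS dye 30 min. Ratio read of aggregate (540/590 nm) versus monomer (490/535 nm) fluorescence.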

Assay [19] concerns the target Glucocorticoid receptor (Homo sapiens) (UniProt P04150). In words: qHTS assay to identify small molecule agonists of the glucocorticoid receptor (GR) signaling pathway (AID 720691; active = well fitted activation curve with a large enough effect in the signal ratio in the repeat runs, not every such curve was filed as active; the % refers to the signal ratio). Particulars: GR-bla HeLa, beta-lactamase reporter ratio, 18 h; activation: at 62.4 µM (top of the series). An outline of the steps:
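Agonist mode in a HeLa line carrying a GRE-controlled beta-lactamase reporter. Compounds act for 18 h at 37 C before a 2 h room-temperature FRET substrate step and fluorescence reading.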

Glucocorticoid receptor (Homo sapiens), sequence (P04150 whole entry, looked up): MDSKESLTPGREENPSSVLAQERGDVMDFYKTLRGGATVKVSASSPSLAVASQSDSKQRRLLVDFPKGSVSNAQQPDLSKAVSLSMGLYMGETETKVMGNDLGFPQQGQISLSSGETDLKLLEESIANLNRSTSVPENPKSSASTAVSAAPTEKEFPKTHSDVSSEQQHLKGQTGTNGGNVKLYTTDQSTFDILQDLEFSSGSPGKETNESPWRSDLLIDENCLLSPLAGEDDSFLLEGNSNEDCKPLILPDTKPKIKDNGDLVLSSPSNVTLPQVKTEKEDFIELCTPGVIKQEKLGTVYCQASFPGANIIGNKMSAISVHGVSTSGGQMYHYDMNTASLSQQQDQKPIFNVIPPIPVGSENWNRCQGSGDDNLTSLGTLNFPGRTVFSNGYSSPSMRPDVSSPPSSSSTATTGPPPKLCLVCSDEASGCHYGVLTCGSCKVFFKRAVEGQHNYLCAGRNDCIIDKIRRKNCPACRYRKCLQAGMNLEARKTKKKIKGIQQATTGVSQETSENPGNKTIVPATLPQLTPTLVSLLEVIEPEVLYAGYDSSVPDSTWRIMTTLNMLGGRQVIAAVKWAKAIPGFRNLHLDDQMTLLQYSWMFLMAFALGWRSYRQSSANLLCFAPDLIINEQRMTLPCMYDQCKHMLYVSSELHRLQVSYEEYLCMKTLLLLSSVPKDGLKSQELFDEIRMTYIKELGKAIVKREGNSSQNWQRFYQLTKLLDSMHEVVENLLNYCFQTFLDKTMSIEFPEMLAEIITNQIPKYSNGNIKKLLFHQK

For the molecule `COP(=O)(OC)O/C(=C\Cl)c1cc(Cl)c(Cl)cc1Cl`, the Potency entry in [1], in assay [2], in assay [4], in assay [5], in [8] and in assay [11] was “inactive” in each case. For the same molecule, the Potency entry in [12] and in [13] was “inactive” throughout. Moreover, the result in [3], in [6], in assay [7], in assay [9] and in assay [10] was inactive.

Take `O=[N+]([O-])C(Br)Br`: the Potency result in [1], in assay [2], in assay [4], in assay [5], in assay [8] and in assay [11] was “inactive” in each case. For the same molecule, the Potency entry in [12], in assay [13] and in [15] was “inactive” throughout. In addition, the outcome in assay [3], in assay [6], in assay [7], in [14], in assay [9] and in [10] was inactive.

Regarding `CCOP(=O)(Sc1ccccc1)Sc1ccccc1`, the Potency entry in assay [1], in assay [16], in [17], in assay [4], in [5] and in assay [8] was “inactive” throughout. The Potency entry in assay [11], in assay [12], in assay [13] and in assay [15] was “inactive” throughout. Further, the call in assay [3], in assay [6], in [7], in assay [14], in assay [9] and in assay [10] was inactive.

As to `NC1CCC(CC2CCC(N)CC2)CC1` (centres undefined), the Potency entry in assay [1], in assay [2], in assay [17], in assay [18], in assay [4] and in [5] was “inactive” throughout. For the same molecule, the Potency result in assay [8], in assay [11], in assay [12], in [13], in [19] and in [15] was “inactive” throughout. Besides, the call in [6], in assay [7], in assay [14] and in [9] was inactive.

Turning to `Cc1ccccc1OP(=O)(Oc1ccccc1C)Oc1ccccc1C`, the Potency result in assay [1], in assay [16], in [4], in assay [5], in [8] and in [11] was “inactive” each time. In addition, the Potency entry in assay [12] and in assay [13] was “inactive” throughout. The Potency in assay [17] is 9.73 µM (active); in [18] it was 17.3 µM (active); in assay [15] it was 27.6 µM (active). Also, the outcome in assay [3], in assay [7], in assay [14], in [9] and in assay [10] was inactive.

Consider `Oc1ccc([C@H]2CNCc3c2ccc(O)c3O)cc1O`, for which the Potency result in assay [1], in assay [2], in assay [18], in assay [4], in assay [5] and in assay [8] was “inactive” each time. In addition, the Potency entry in [11], in assay [12] and in [13] was “inactive” throughout. Also, the molecule was called inactive in assay [6], in assay [7], in [14] and in assay [9].

Take `O=c1[nH]c(Cl)c(Cl)cc1Cl`: the Potency entry in assay [1], in assay [2], in [17], in assay [4], in [5] and in assay [8] was “inactive” each time. Also, the Potency entry in assay [11], in assay [12] and in [13] was “inactive” in each case. The Potency in assay [18] was 54.5 µM (active). Also, the result in assay [6], in assay [7], in assay [14], in [9] and in [10] was inactive.

With `C[C@]12C/C(=C/O)C(=O)C[C@@H]1CC[C@@H]1[C@@H]2CC[C@@]2(C)[C@H]1CC[C@]2(C)O`, the Potency entry in [1], in assay [17], in assay [4], in [5], in assay [8] and in assay [11] was “inactive” throughout. In addition, the Potency entry in assay [12], in assay [13] and in assay [19] was “inactive” throughout. In [2], the Potency is 49 µM (active). The molecule was classed as inactive in assay [3], in assay [6], in [7], in [9] and in assay [10].
